# Assay results as given in the supplement of paper PMC11417369.
# ± gives the standard deviation of the averaged measurements. The full ranking holds about 25,000 sequences; the median of “ln(normalized median fluorescence intensity)” is about 8.6, and the highest 2% start at about 10. What follows is part of a selection rich in the highest values, with near analogues and random picks from the rest.
# Tested on: PfAP2-EXP AP2 domain (GST-tagged)
# Experiment: gcPBM binding intensity (ln(normalized median fluorescence intensity)); higher = stronger DNA binding
# Outline: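 Plasmodium falciparum DNA-binding domains carrying a GST tag were expressed in E. coli and applied for 1 h, at about 25 μg on average, to an Agilent 4 × 180k array. The array held primer-extended double-stranded 36-bp intergenic genomic probes together with negative controls, and binding took place in 1× PBS with 1% milk, 0.2 mg/ml BSA, 0.5% salmon testes DNA and 0.03% Triton X-100. An Alexa488 anti-GST antibody detected bound protein, and the array was scanned at 488 nm. Binding intensity is taken as the highest Masliner-normalised natural-log median intensity across replicate spots of either probe orientation.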
row,Sequence,gcPBM binding intensity (ln)
1,ATATATATATATATATGTACACATATACGCTTTTTC [XGTACX_site3838],10.3 ± 0.28
2,AATAACCACGGACACACACACATATATATATATATA [CACACA_site5873],10.2 ± 0.46
3,AAAAAAAAATTAAAAACACACATATAAATAAATATA [CACACA_site6845],8.48 ± 0.48
4,GGAACAAATAATATCACACATATATATATATATATA [CACACA_site5670],10.3 ± 0.23
5,TGAATATTTCTATATACACACATATAAATATAAATA [CACACA_site7593],8.26 ± 0.36
6,ATATTTTATTTATATACACACACATATATATATTAT [CACACA_site8177],8.79 ± 0.47
7,TTTTCATATATTTATTGTACATATTACATATATAAT [XGTACX_site2425],8.71 ± 0.23
8,TAAAAAATATACATTCGTACATATATATTATATATA [XGTACX_site7918],8.12 ± 0.25
9,TAATTTCTTTAGGGGGTGCTTTTATAGTTTTTATTA,10.4 ± 0.54
10,ATATGTTATATAAATATATATATATATATATATATA [TGCATGCA_negctrl_site594],10.1 ± 0.33
11,AAAATATATTCAACTTGTACATATATATATATATAT [XGTACX_site7629],10.3 ± 0.13
12,TTTATGAAACAGTGCACACATAAAAATAAATACATA [CACACA_site5631],9.175 ± 0.035
13,ATTATATATATAAAGTGTACAAAAAAAAAAAAAAAA [XGTACX_site3134],8.46 ± 0.33
14,TTCAAATTGTTTATATGTACTTATAAAAATTGTCTG [XGTACX_site977],8.35 ± 0.42
15,TATATATATATAATGTGTACACAAATATATATTATA [XGTACX_site8786],9.74 ± 0.23
16,TTTTTTATTTTAAAAACATGCATAAAATATAATAGT [TGCATGCA_site762],8.94 ± 0.42
17,GATTTATATTTTAAAAGTACAAGTTAAAATAAAAGT [XGTACX_site7059],8.74 ± 0.33
18,AACATATACACGAACACACACACATATAAATAAATA [CACACA_site6380],8.74 ± 0.56
19,TAATAAAAAATATATACACACAAATAAATAAATAAA [CACACA_site4037],8.75 ± 0.62
20,TCATACGAAATATAAACACACATACAATAAATAAAT [CACACA_site5156],8.78 ± 0.44
21,TTATTTTTCAATGAAAAGGATTATATATATATATAT [CACACA_negctrl_site757],10.2 ± 0.13
22,TACTATTTAAAATATGAACACACATTATTTGTTTTA [CACACA_site8870],8.13 ± 0.3
23,TAAGAAAATATTTATGTATGCATGTCCTAATATTTC [TGCATGCA_site295],8.44 ± 0.3

row,Sequence,gcPBM binding intensity (ln)
1,GAATAATCTAGAAACACACAAACACGACAAAAGAAA [CACACA_site4135],8.93 ± 0.55
2,TATATATTTTTTTCAAGTACACATTACAGTTACATA [XGTACX_site2713],8.62 ± 0.38
3,ATTTTTGAACGGTACAGTACAGAATTTAATTAACCC [XGTACX_site47],9.13 ± 0.54
4,ATTTATTTTATTTTCACACACAAAAATAAATATCCG [CACACA_site2414],8.44 ± 0.44
5,TATTCCCCCAAACACACACACACACCCACATACCAC [CACACA_site2304],9.33 ± 0.23
6,ATATATATATATTGTACACACATTTATGCATATATA [CACACA_site5738],9.97 ± 0.3
7,TTTTATATATTATATACACACATATATATATATATA [CACACA_site2999],10.2 ± 0.32
8,AATACTATTATTATTGCACACTTATTATCCCTCGGA [CACACA_site4262],8.65 ± 0.28
9,ATTTTATTTTCTCACACACACATATATATATATATA [CACACA_site5781],10.4 ± 0.4
10,TAATTTTAAATATCTTCACACATTATATTTTTATAT [CACACA_site5411],8.34 ± 0.42
11,ATATATATATATAGTGCACACATATAAAATATATAT [CACACA_site8884],10.29 ± 0.021
12,TATATATATATTTATACACACACATATATTTATATA [CACACA_site8054],9.47 ± 0.071
13,TTTTTTTATTATTAAAGTACTAAAAAATGAAAACTG [XGTACX_site6758],8.26 ± 0.18
14,TCAAAAATAAAGATCACACATATATATATATATATA [CACACA_site4381],10.2 ± 0.35
15,TTGATTAAAATTAGTACACACAAAATACATGCGGGG [CACACA_site5284],9.2 ± 0.3
16,TTTTTTGCTAAAAAGAGTACTAATAAAAAATTTATT [XGTACX_site5235],8.34 ± 0.34
17,ATCTTTCAATAATTCACACATATATATATATATATA [CACACA_site4598],10.2 ± 0.28
18,CAAAGTATTATGATTACACACATGTGCTTTTTTCTT [CACACA_site163],8.57 ± 0.42
19,TTATTATATTAAAAGAGGACACATTTATTTTTTTTT [XGTACX_site1241],8.09 ± 0.53
20,AAAAAAAAAAAAAAAAAAAAAAAAAAATATATATAT [CACACA_negctrl_site271],9.795 ± 0.049
21,ATTCTACACAGACATACACACATATATATATATATA [CACACA_site5826],10.2 ± 0.4
22,TAATGAAATATACAGAGTACATTCTGTATATAGGAT [XGTACX_site7691],8.46 ± 0.3
23,AATATACAAAATATCACACATATAAAATAATATATA [CACACA_site6067],8.27 ± 0.5

row,Sequence,gcPBM binding intensity (ln)
1,ATAAAAAAAGATGAACGTACATATATTTTAAAAATC [XGTACX_site5950],8.7 ± 0.45
2,ACCCTATATGTAACTACACACCGCATATTGTTTACT [CACACA_site3071],9.19 ± 0.43
3,TATATCTTAATATACACACACACATATATATATATA [CACACA_site4968],10 ± 0.35
4,ATAAATAAAACAACAGTGCAATAAAATTAGTTGAGG,9.035 ± 0.021
5,TCCATATGCAAACTGGTGCACAAGTAGCTTTTATAT,8.99 ± 0.3
6,TATACATGTATATATTGTACATATGTTTTTTTTACA [XGTACX_site3300],8.86 ± 0.57
7,AATATTCAATATAAAGTGCATTATTGTGGACCTAAT,8.77 ± 0.099
8,TCTTTATTATTCGCCACACACATATAAATATAAATA [CACACA_site7441],8.88 ± 0.38
9,TACATATTTATATACACACACACACGGATATTTATA [CACACA_site7239],8.94 ± 0.28
10,TTACATATGGTTAGTAGTACATATATAAATGTAAAT [XGTACX_site7206],8.62 ± 0.47
11,TAATATTGACTATATACACACATATATATATATATA [CACACA_site575],10.2 ± 0.28
12,GTACCTATTTCATACACACACACACGCAAACAAACA [CACACA_site6590],9.01 ± 0.34
13,TACATTTAAAAAAAAACACACATATATATATATATA [CACACA_site2535],10.3 ± 0.33
14,TATATATATAGACACACACACACATATATATATATA [CACACA_site9366],10.1 ± 0.42
15,TATATATAGAAACACACACACACATATATATATATT [CACACA_site2539],8.73 ± 0.67
16,GAATATTAAACAAACACACACACATATATATATATA [CACACA_site3382],10.1 ± 0.32
17,AATAAATTACTATGTACACACATAAGAGTATAAATA [CACACA_site6940],8.56 ± 0.32
18,ATAATAAAAAAAAATGCACACATATATATATATATA [CACACA_site8766],10.3 ± 0.34
19,AAATTGGTTCATCAATGTACATGTAAAATAAATCAA [XGTACX_site4795],8.88 ± 0.46
20,AAAAAAAACAGACACACACACATACAAAATATATAT [CACACA_site1449],8.73 ± 0.47
21,TTTGAAATAAGCAAATGTACATTATTATTAAATATA [XGTACX_site6158],8.38 ± 0.32
22,CATACCTTTTAATGTACACACATTTCTTTTTTGTTA [CACACA_site892],8.88 ± 0.28
23,AAAAAAAAAAAAAACACACACATATAATATATTTAA [CACACA_site1337],8.35 ± 0.38

row,Sequence,gcPBM binding intensity (ln)
1,AAAAATAAAAAATATAAAAATATAAAAATATAAAAA [XGTACX_negctrl_site51],8.32 ± 0.38
2,ATATATATATATATATGTACATATGTCAACTGTCTA [XGTACX_site8636],10.3
3,ATATATTTTATATGTGTGCACTATATATATATATAT,10.3 ± 0.18
4,GTCATATATAATTGTTGTACATTTTTATAATTATGT [XGTACX_site8091],8.86 ± 0.36
5,ATACAAAAGGGGAATACACACACATATATATATATA [CACACA_site8694],10.1 ± 0.33
6,ATTCTAAATAATAAGAGTACAAATAATATGGAGAAG [XGTACX_site5209],9.12 ± 0.51
7,GTGCATATGTAGATATGTACATATTTATTTATTATT [XGTACX_site7343],8.38 ± 0.16
8,TTTATATTTAAATGCATGCACTTTCTATTTTTTTTT [GTGCAC_site9959],10 ± 0.33
9,CTGAATGTATATATTTGTACATATATATATATATAT [XGTACX_site5557],10.4 ± 0.22
10,CTTAAAAAAAAAAAATGTACACATAAAAAAAATACA [XGTACX_site6700],8.52 ± 0.35
11,AAAAAACACTTAAGGTGTACCTTTTAATATAAGTAT [XGTACX_site2397],8.38 ± 0.3
12,ATTTTGTTATGAAACACACACATATAAATATAAATA [CACACA_site7679],8.51 ± 0.3
13,ATCAGATATATATATTGTACATTTATATATAAATCA [XGTACX_site1960],8.46 ± 0.36
14,TTAGATATAATATATACACACCAACGAACGAAGAAA [CACACA_site4763],9.12 ± 0.54
15,TTCTTAATATTGCATGCACACTATATAATAATTGAA [CACACA_site4720],10.41 ± 0.057
16,TATATAAACATATAAACATGCAATATATATATGTTA [TGCATGCA_site765],8.43 ± 0.2
17,TACTTACACTGTTTTTGTACTTATTTCCCTTTTATT [XGTACX_site2158],9.12 ± 0.6
18,TATATATAAATATATGTGCACTTTTTATATTTATAT,9.06 ± 0.099
19,GAAGATTTATCTTGCACACGCAAAAAAAAAAAAAAA [CACACA_site154],8.4 ± 0.27
20,TATATGAAGCTATAGACACACATATAAAAATATAAT [CACACA_site4850],8.64 ± 0.47
